Drawing on PubChem BioAssay (NCI), this text covers growth for 13 molecules.

Structures are written as SMILES. The panel holds about 83,000 compounds, 20% with a hit somewhere; the sample as a whole holds those more often.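 Results are percent growth after 48 hours of single-concentration exposure. 100 means growth as in untreated cells, lower positive values show inhibition; negative values down to -100 show cell death.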 Values without a mark were called inactive. Active and inactive are the calls of the source. The calls were made as follows: active = growth percent below 10; inactive = the rest.

What all share (assay): NCI-60 one-dose screen, 48 h (100 = growth as untreated, 0 = no growth, -100 = all killed)
Common to all, as to settings: 10 µM unless noted

Experiment [1] relates to HCT-15 colon.
Experiment [2] concerns HT29 colon.
In experiment [3] the test system is SNB-75 CNS.
Experiment [4] deals with SNB-19 CNS.
The test system of experiment [5] is U251 CNS.
The test system of experiment [6] is PC-3 prostate.
Experiment [7] deals with SK-MEL-5 melanoma.
In experiment [8] the test system is UACC-62 melanoma.
The test system of experiment [9] is LOX IMVI melanoma.
The subject of experiment [10] is SK-MEL-28 melanoma.
In experiment [11] the test system is SK-MEL-2 melanoma.
The subject of experiment [12] is EKVX NSCLC.
In experiment [13] the test system is SN12C renal.
Experiment [14] concerns UO-31 renal.
Experiment [15] relates to TK-10 renal.
In experiment [16] the test system is ACHN renal.
The test system of experiment [17] is CAKI-1 renal.
Experiment [18] concerns A498 renal.
The test system of experiment [19] is CCRF-CEM leukemia.
In experiment [20] the test system is MOLT-4 leukemia.

Take `CC1=NNC(=O)C1CCC(=O)N/N=C(\C)c1ccc2ccccc2c1` (stereo not given): the growth was 107% in experiment [1]; 116% in experiment [2]; 121% in [3]; 114% in experiment [4]; 109% in experiment [5]; 94.9% in experiment [6]. In addition, the growth is 105% in experiment [7]; 97.5% in experiment [8]; 99.5% in experiment [9]; 109% in experiment [10]; 102% in experiment [11]; 154% in experiment [12]. The growth in experiment [13] was 102%; in experiment [14], 84.8%; in experiment [15] it was 130%; in experiment [16] it was 111%; in experiment [17], 107%; in experiment [18], 110%. Also, the growth was 105% in experiment [19] and 88.9% in experiment [20].

Take `COc1ccc(C(=O)c2cc3c(N)c(C(=O)Nc4ccc(Br)cc4)sc3nc2C)cc1`: the growth was 69.3% in [1]; 74.9% in experiment [2]; -0.922% (active) in experiment [3]; 56.6% in experiment [4]; 58.7% in experiment [5]; 74.2% in experiment [6]. For the same molecule, the growth in experiment [7] was 81.5%; in experiment [8], 73.4%; in experiment [9], 84.5%; in [10], 86.4%; in [11] it was 74.4%; in [12], 83.1%. Also, the growth in [13] was 84.4%; in experiment [14], 72.3%; in [15], 98.8%; in [16] it was 65.5%; in experiment [17], 62.5%; in [18], 83.9%. The growth in [19] was 88.5%; in experiment [20], 91.2%.

In the case of `Cc1ccc2[nH]c(=S)n(-c3ccc(S(=O)(=O)Nc4ccc(Cl)nn4)cc3)c(=O)c2c1`, the growth in [1] was 101%; in experiment [2], 103%; in experiment [3], 97.8%; in [4], 97.5%; in experiment [5], 100%; in experiment [6], 103%. Moreover, the growth is 101% in experiment [7]; 98.5% in [8]; 100% in experiment [9]; 108% in [10]; 106% in [11]; 97.8% in experiment [12]. For the same molecule, the growth in experiment [13] is 96.9%; in [14] it was 85.2%; in [15], 100%; in experiment [16], 104%; in experiment [17], 90.6%; in [18], 92.1%. Besides, the growth in experiment [19] and in experiment [20] was 100% in each case.

As for `COc1ccc(C(=O)c2cc3c(N)c(C(=O)Nc4cccc(Cl)c4)sc3nc2C)cc1`, the growth is 21% in experiment [1]; -3.3% (active) in experiment [2]; -10.1% (active) in experiment [3]; 41.8% in experiment [4]; 23% in [5]; 27.9% in experiment [6]. Further, the growth in experiment [7] was 9.91% (active); in experiment [8], 39.3%; in experiment [9], 48.2%; in experiment [10], 65.7%; in experiment [11], 39.8%; in [12], 39.4%. Further, the growth in experiment [13] was 42.7%; in [14], 42.7%; in experiment [15], 49.9%; in experiment [16], 49.3%; in experiment [17], 44.1%; in experiment [18] it was -0.876% (active). Moreover, the growth is 8.14% (active) in [19] and 20.2% in experiment [20].

Turning to `COc1cc(OC)cc(C2C3=C(COC3=O)Nc3cc(OC)ccc32)c1` (stereo not given), the growth in experiment [1] was 11.3%; in [2], 0.152% (active); in experiment [3] it was 40.7%; in experiment [4], 36.2%; in experiment [5] it was 16.2%; in experiment [6], 29.3%. Besides, the growth was -24.3% (active) in experiment [7]; 36% in experiment [8]; 25.8% in [9]; 63.5% in experiment [10]; 1.66% (active) in experiment [11]; 53.7% in [12]. Besides, the growth was 25.2% in experiment [13]; 46.8% in experiment [14]; 65.7% in [15]; 28.1% in experiment [16]; 36.7% in [17]; 1.93% (active) in [18]. Besides, the growth in experiment [19] is 19.9%; in [20], 17.6%.

With `CC[N+](CC)(CCCC(C)[N+]1(Cc2ccccc2)C(C)=CC=C1C)Cc1ccccc1` (stereo not given), the growth was 98.5% in experiment [1]; 44.1% in [2]; 87.6% in [3]; 92.6% in experiment [4]; 106% in [5]; 73.3% in [6]. Moreover, the growth in experiment [7] was 68.7%; in experiment [8] it was 73%; in [9] it was 90.7%; in experiment [10], 78.8%; in [11] it was 102%; in [12], 78.1%. The growth is 85.1% in experiment [13]; 91.2% in experiment [14]; 93.8% in [15]; 100% in [16]; 101% in experiment [17]; 87.5% in experiment [18]. Moreover, the results for the growth in [19] and in [20] were 74.1% and 84%, respectively.

In the case of `NC(=O)c1cccc(-c2cc(C(N)=O)ccc2Cl)c1`, the growth was 33.8% in experiment [1]; 8.86% (active) in experiment [2]; -19.6% (active) in [3]; 41.6% in [4]; 19.1% in experiment [5]; 29.6% in experiment [6]. For the same molecule, the growth was 14.9% in experiment [7]; 35.7% in experiment [8]; 42.1% in experiment [9]; 58.8% in experiment [10]; 34.5% in experiment [11]; 35.7% in [12]. For the same molecule, the growth is 50% in experiment [13]; 45.7% in experiment [14]; 51.2% in experiment [15]; 36.3% in experiment [16]; 31.8% in experiment [17]; -5.64% (active) in experiment [18]. Moreover, the growth is 7.74% (active) in [19] and 26.9% in experiment [20].

With `CN1C(=O)N(C)[C@H]2NC(NN)=N[C@H]21`, the growth in experiment [1] was 103%; in experiment [2] it was 105%; in [3], 80.9%; in [4] it was 106%; in [5], 98.7%; in [6], 96.3%. Moreover, the growth was 101% in experiment [7]; 101% in experiment [8]; 97.8% in [9]; 101% in [10]; 108% in experiment [11]; 99.1% in [12]. The growth is 99.8% in experiment [13]; 93.5% in experiment [14]; 97.4% in experiment [15]; 104% in [16]; 89.2% in experiment [17]; 97.9% in [18]. Further, the growth in [20] was 101%.

In the case of `COc1ccccc1/C=C1\Oc2cc(OCCCN3CCCC3)ccc2C1=O`, the growth in [1] is 77.7%; in experiment [2], 16.4%; in experiment [3], 83.5%; in experiment [4], 91.2%; in [5], 76.5%; in experiment [6] it was 85.8%. For the same molecule, the growth is 79.8% in experiment [7]; 95.6% in [8]; 75.8% in experiment [9]; 91.9% in experiment [10]; 102% in [11]; 90.6% in experiment [12]. For the same molecule, the growth is 86.9% in experiment [13]; 77.9% in experiment [14]; 104% in experiment [15]; 97.4% in experiment [16]; 77.8% in experiment [17]; 77.3% in experiment [18]. Besides, the growth in [20] is 93.3%.

Consider `O=C(N/N=C/c1cccnc1)c1ccccc1Nc1cccc(C(F)(F)F)c1`, for which the growth in [1] is 71.7%; in experiment [2], 91.7%; in experiment [3], 83%; in experiment [4] it was 84.8%; in experiment [5], 92.1%; in experiment [6], 88.8%. For the same molecule, the growth in experiment [7] was 74.3%; in experiment [8] it was 102%; in [9], 78.6%; in experiment [10] it was 85.5%; in experiment [11], 101%; in experiment [12] it was 89.2%. The growth is 159% in [13]; 76.4% in experiment [14]; 97.2% in [15]; 100% in experiment [16]; 79.6% in [17]; 75.6% in experiment [18]. Also, the growth in experiment [19] was -52.4% (active); in [20], 62.7%.

Consider `COc1cc(C2CC(c3cccc(Nc4ccncc4)c3)=NN2c2cc(Cl)cc(Cl)c2)cc(OC)c1OC` (stereo not given), for which the growth is -40.4% (active) in experiment [1]; -28% (active) in experiment [2]; 25.9% in experiment [3]; 50.7% in [4]; -51.1% (active) in experiment [5]; -36.1% (active) in experiment [6]. The growth in [7] is 2.57% (active); in experiment [8] it was 94.5%; in experiment [9], -90.9% (active); in [10], -78.5% (active); in [11] it was 71.4%; in experiment [12], 65.8%. The growth is 9.72% (active) in [13]; 28.4% in experiment [14]; 34% in experiment [15]; -66.5% (active) in [16]; 8.57% (active) in experiment [17]; 84% in [18]. The growth in experiment [19] was -17.5% (active); in experiment [20], -22.7% (active).

In the case of `O=C(N/N=C/c1ccncc1)c1ccccc1Nc1cccc(C(F)(F)F)c1`, the growth in [1] is 74.2%; in [2] it was 99.3%; in experiment [3], 75.8%; in experiment [4] it was 72.2%; in experiment [5] it was 86.9%; in experiment [6] it was 75.8%. Also, the growth in experiment [7] was 76%; in [8], 81%; in [9], 70.5%; in experiment [10] it was 94.9%; in experiment [11], 99.3%; in [12], 91.7%. For the same molecule, the growth was 90.8% in experiment [13]; 60.9% in experiment [14]; 102% in [15]; 90.5% in [16]; 117% in [17]; 71.9% in experiment [18]. In addition, the growth in experiment [20] was 72.2%.

As for `O=C1CCC(NC(=S)Nc2ccccc2)N1` (stereo not given), the growth in [1] was 113%; in experiment [2], 98.3%; in [3], 113%; in [4], 100%; in experiment [5], 104%; in [6], 102%. Moreover, the growth is 106% in experiment [7]; 99.9% in experiment [8]; 97.5% in experiment [9]; 108% in experiment [10]; 103% in experiment [11]; 117% in experiment [12]. The growth in experiment [13] is 97.4%; in experiment [14], 95.3%; in experiment [15] it was 101%; in experiment [16] it was 109%; in experiment [17], 106%; in experiment [19] it was 97.2%.
